Screens as filed in PubChem BioAssay.
RGS7-Gao reg – human RGS7-Galphao interaction regulation | P09471 | binding response (% of control), % at 10 µM | Multiplexed bead flow cytometry, RGS7-Galphao binding; actives lie on both sides | hit rate 0.35% among 220,000; in the data active = binding response below about 49% or above about 150%; inconclusive = no clear call, values can overlap the other calls; inactive = in between;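 also: fluorescent Galphao held in activated GDP-AlF4 state binding bead-coupled RGS7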
Target sequence (P09471 whole entry, looked up): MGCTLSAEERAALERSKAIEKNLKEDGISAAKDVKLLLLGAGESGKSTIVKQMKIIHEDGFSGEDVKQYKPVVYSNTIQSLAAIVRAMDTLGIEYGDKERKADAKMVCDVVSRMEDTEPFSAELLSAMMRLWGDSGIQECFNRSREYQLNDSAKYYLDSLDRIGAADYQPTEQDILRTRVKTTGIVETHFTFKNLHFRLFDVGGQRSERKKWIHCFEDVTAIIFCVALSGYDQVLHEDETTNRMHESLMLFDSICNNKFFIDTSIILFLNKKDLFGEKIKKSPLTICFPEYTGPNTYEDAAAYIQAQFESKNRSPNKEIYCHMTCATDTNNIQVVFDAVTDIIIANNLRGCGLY
RGS4-Gao reg – modulates binding of RGS4 to human Galphao. P09471. hit rate 0.33% among 220,000. Multiplexed bead flow cytometry; actives lie on both sides. binding response (% of control), % at 10 µM; in the data active = binding response below about 49% or above about 150%; inactive = in between;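 also: fluorescent Galphao activated with aluminum fluoride binding bead-coupled RGS4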
Avidin bead fluor – compound fluoresces at 488/530 nm on avidin beads; AID 1775; compound fluorescence 488/530 nm, flow cytometry; hits give high values; hit rate 0.38% among 220,000; fluorescence (KMESF) at 10 µM; in the data active = fluorescence above about 47
RGS8-Gao reg – modulates binding of RGS8 to human Galphao; multiplexed bead flow cytometry; actives lie on both sides; response (percent of control binding), % at 10 µM; hit rate 0.34% among 220,000; AID 1423; in the data active = response below about 60% or above about 140%; inactive = in between;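 also: Galphao activated as the GDP aluminium fluoride complex binding bead-coupled RGS8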
GSH bead fluor – GSH bead compound fluorescence profile | GSH beads flow cytometry, compound fluorescence 488/530 nm; hits give high values | hit rate 0.25% among 190,000 | fluorescence (KMESF) at 10 µM; in the data active = fluorescence above about 89;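 also: glutathione beads carrying GST-tagged Bcl family fusion proteins plus one bare bead set; values are compound well signal with DMSO vehicle wells as background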
RGS16-Gao – regulators of human RGS16-Galphao interaction. binding response (% of control), % at 10 µM. AID 1441. bead-based flow cytometry RGS16-Galphao binding, fluorescence; actives lie on both sides. hit rate 0.38% among 220,000;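 also: Galphao activated by GDP with aluminum fluoride before binding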
Target sequence (O15492 whole entry, looked up): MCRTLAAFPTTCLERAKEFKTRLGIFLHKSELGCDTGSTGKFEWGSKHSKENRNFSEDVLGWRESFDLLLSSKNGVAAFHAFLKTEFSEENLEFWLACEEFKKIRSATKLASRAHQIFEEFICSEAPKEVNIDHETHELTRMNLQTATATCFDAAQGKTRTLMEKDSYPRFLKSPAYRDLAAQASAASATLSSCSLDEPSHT
Target sequence (P09471 whole entry, looked up): as the sequence (P09471 whole entry, looked up) above
RGS4-Gao HTS – regulators of human RGS4-Galphao interaction | multiplexed bead flow cytometry, RGS–Galpha-o binding | AID 1504 | RGS4–Galpha-o binding response, % at 10 µM | hit rate 99% among 1,600 | shares compounds with RGS16-Gao;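 also: fluorescently labeled Galpha-o bound to GDP with aluminium fluoride binding biotinylated RGS beads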
Avidin counter – interferes with biotinylated probe binding to avidin beads. shares compounds with RGS16-Gao. streptavidin beads, fluorescein-biotin binding, flow cytometry. inhibition, % at 10 µM. 1,700 tested, under 10 active. AID 1783;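 active = inhibition above 50%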;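 also: median green fluorescence of gated singlet beads compared with DMSO control wells; 0% = DMSO wells and 100% = complete loss of bead fluorescence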
RGS8-Gao confirm – confirmation of regulators of human RGS8-Galphao interaction; hit rate 3% among 1,700; bead-based flow cytometry RGS8-Galphao binding, fluorescence; actives lie on both sides; binding response (% of control), % at 10 µM; shares compounds with RGS16-Gao; in the data active = binding response below about 72% or above about 130%; inactive = in between;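 also: Galphao activated as GDP AlF4 complex before binding bead RGS8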
RGS7-Gao confirm – RGS7-Galphao interaction regulation, single point confirmation; shares compounds with RGS16-Gao; bead-based flow cytometry RGS7-Galphao binding; actives lie on both sides; response (percent of control binding), % at 10 µM; hit rate 7.8% among 1,700; AID 1837; in the data active = response below about 75% or above about 130%; inactive = in between;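 also: fluorescent Galphao activated with GDP and aluminum fluoride binding bead-coupled RGS7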
RGS16-Gao conf – confirmation of regulators of human RGS16-Galphao interaction. shares compounds with RGS16-Gao. bead-based flow cytometry, RGS16-Galphao binding; actives lie on both sides. response (% of control binding), % at 10 µM. hit rate 4% among 1,700; in the data active = response below about 74% or above about 130%; inactive = in between;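 also: Galphao activated as the GDP aluminium fluoride complex binding bead-coupled RGS16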
RGS4-Gao single – confirmation of regulators of human RGS4-Galphao interaction | shares compounds with RGS16-Gao | hit rate 4% among 1,700 | AID 1840 | binding response (% of control), % at 10 µM | RGS4-Galphao binding, multiplexed bead flow cytometry; actives lie on both sides; in the data active = binding response below about 74% or above about 130%; inactive = in between
RGS19-Gao single – confirmation of regulators of human RGS19-Galphao interaction. hit rate 5% among 1,700. bead-based flow cytometry RGS19-Galphao binding; actives lie on both sides. shares compounds with RGS16-Gao. response (percent of control binding), % at 10 µM; in the data active = response below about 50% or above about 160%; inactive = in between;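 also: 100% = no compound control and 0% = blank background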
* = called active by the depositor; ? = inconclusive; nt = no result given; [ ] = remark or other dose. Shown are actives, neighbours in structure and some others; about 1.2% of the full set was active somewhere. Unless noted, no rule for the calls is given here.

SMILES | RGS7-Gao reg | RGS4-Gao reg | Avidin bead fluor | RGS8-Gao reg | GSH bead fluor | RGS16-Gao | RGS4-Gao HTS | Avidin counter | RGS8-Gao confirm | RGS7-Gao confirm | RGS16-Gao conf | RGS4-Gao single | RGS19-Gao single
Cc1cccc2sc(NC(=O)[C@@H]3CCCN3C(=O)c3cccs3)nc12 | 111 | 101 | 7 | 131 | 16 | 211*[activator] | 101* | -3 | 100 | 96 | 100 | 97 | 101
OCc1nc2ccccc2n1CCCOc1ccc(Br)cc1 | 1.2* | -3.9* | -4 | 7.0* | 40 | -3.6* | nt | 2 | 101 | 104 | 102 | 104 | 105
O=C(Nc1ccccc1C(F)(F)F)c1ccc(F)c(S(=O)(=O)N2CCOCC2)c1 | 99 | 100 | 11 | 100 | 26 | 100 | nt | nt | nt | nt | nt | nt | nt
NC(=O)c1ccc(F)cc1 | 18* | 24* | 2 | 15* | 17 | 12* | nt | -1 | 105 | 111 | 107 | 110 | 100
Cc1cc(NC(=O)CSc2nnc(C3COc4ccccc4O3)n2C)no1 (stereo not given) | 92 | 95 | 14 | 96 | 29 | 73 | nt | nt | nt | nt | nt | nt | nt
Cc1cc(C)cc(N(CC(=O)NCc2ccco2)C(=O)CCC(=O)Nc2ccccn2)c1 | 101 | 100 | 33 | 100 | 24 | 102 | nt | nt | nt | nt | nt | nt | nt
CCCCN(C)C(=O)C1CCN(CCCc2ccccc2)CC1 | 170*[activator] | 121 | 291* | 89 | 15 | 95 | 121* | nt | nt | nt | nt | nt | nt
COC(=O)CCC(=O)NNC(=O)CCCOc1ccc(Cl)cc1Cl | 102 | 100 | 13 | 105 | 10 | 102 | nt | nt | nt | nt | nt | nt | nt
CCN1CCN(Cc2c(O)ccc3c2O/C(=C\C=C\c2ccccc2)C3=O)CC1 | 103 | 106 | 17 | 117 | 11 | 187*[activator] | 106* | -1 | 100 | 101 | 99 | 101 | 100
O=C1c2ccccc2-c2cccc(C(=O)N3CCN(C(=O)c4ccccc4)CC3)c21 | ? | 101 | 10 | 100 | 19 | 99 | nt | nt | nt | nt | nt | nt | nt
COc1ccc(NC(=O)CCCn2c(=O)oc3ccccc32)cc1Cl | 89 | 88 | 7 | 71 | 7 | 8.8* | 88* | nt | nt | nt | nt | nt | nt
Cc1ccc(N2C(=O)C3CCC(C)(C2=O)C3(C)C)cc1 (stereo not given) | ? | 98 | 4 | 100 | nt | 100 | nt | nt | nt | nt | nt | nt | nt
COC(=O)c1sc2ccccc2c1N | 98 | 98 | 7 | 102 | 17 | 104 | nt | nt | nt | nt | nt | nt | nt
CN(C)S(=O)(=O)c1cccc(NC(=S)NN=C(Cc2ccccc2)Cc2ccccc2)c1 | 51 | 91 | 6 | 54* | 13 | 101 | 91* | 1 | 101 | 104 | 102 | 107 | 98
COc1cc(C(F)(F)F)nc(-c2ccccn2)n1 | ? | 101 | 11 | 102 | 18 | 104 | nt | nt | nt | nt | nt | nt | nt
COc1cc(-c2cc(C(=O)O)c3cc4c(cc3n2)OCCO4)cc(OC)c1OC | nt | nt | nt | nt | 30 | nt | nt | 2 | 100 | 101 | 99 | 101 | 105
Cc1cc(C)n(-c2nc3ccccc3c(=O)n2OCC(=O)N(C)C)n1 | 103 | 102 | 33 | 101 | 14 | 99 | nt | nt | nt | nt | nt | nt | nt
Cc1nnc(SCCN2CCOCC2)c2nn(-c3ccccc3F)c(C)c12 | 109 | 110 | 13 | 121 | 3 | 180*[activator] | 110* | 0 | 110 | 111 | 113 | 109 | 112
COc1ccc(NC(=O)Cn2nnc(-c3ccc(CN4CCOCC4)cc3)n2)c(OC)c1 | 129 | 149 | 6 | 145*[activator] | 13 | 170 | 149* | -4 | 105 | 106 | 106 | 105 | 98
CCN1CCN(C(=O)C2CCC(CNS(=O)(=O)c3ccccc3)CC2)CC1 (stereo not given) | nt | nt | nt | nt | 36 | nt | nt | 4 | 102 | 105 | 108 | 108 | 103
CSCCC(NC(=O)c1cccc([N+](=O)[O-])c1)C(=O)O (stereo not given) | 113 | 106 | 15 | 115 | 13 | 187*[activator] | 106* | 0 | 100 | 99 | 100 | 98 | 91
CCC(OC(=O)C1=Cc2ccccc2OC1)C(=O)NC1CCCC1 (stereo not given) | nt | nt | nt | nt | 18 | nt | nt | 0 | 101 | 104 | 102 | 101 | 101
COc1ccc(N/N=C(\C#N)C(=O)NCCc2ccc(OC)c(OC)c2)cc1 | ? | 104 | 6 | 105 | nt | 102 | nt | nt | nt | nt | nt | nt | nt
Cn1nc(C(F)(F)F)c(-c2ccccc2)c1NC(=O)c1ccco1 | ? | 82 | 3 | 93 | nt | 84 | nt | nt | nt | nt | nt | nt | nt
Cc1ccc(-n2c(C)n[nH]c2=S)cc1 | 119 | 115 | 16 | 118 | 9 | 183*[activator] | 115* | 1 | 111 | 130*[activator] | 108 | 111 | 114
SMILES | RGS7-Gao reg | RGS4-Gao reg | Avidin bead fluor | RGS8-Gao reg | GSH bead fluor | RGS16-Gao | RGS4-Gao HTS | Avidin counter | RGS8-Gao confirm | RGS7-Gao confirm | RGS16-Gao conf | RGS4-Gao single | RGS19-Gao single
C(=N\Nc1ccc2ccccc2n1)/c1ccc2c(c1)OCCO2 | 111 | 111 | 10 | 140*[activator] | 13 | 249 | 111* | 0 | 101 | 102 | 101 | 99 | 104
Cc1nc2ccccc2nc(C)c1=NO | 94 | 100 | 8 | 101 | 13 | 99 | nt | nt | nt | nt | nt | nt | nt
S=C1NCN(CCc2ccccc2)CN1Cc1ccccc1 | ? | 101 | 10 | 99 | nt | 97 | nt | nt | nt | nt | nt | nt | nt
CCn1c(O)c(/C=N/N=C/c2ccccc2)c2ccc(C3=NNC(=O)CC3)cc21 | nt | nt | nt | nt | 37 | nt | nt | 2 | 100 | 111 | 103 | 105 | 100
O=c1c2ccccc2nnn1CSc1ccccc1 | 101 | 105 | 21 | 106 | 12 | 107 | nt | nt | nt | nt | nt | nt | nt
CSCC[C@H](NC(=O)Nc1ccc(OC(F)(F)F)cc1)C(=O)O | ? | 61 | 5 | 55* | nt | 48 | 61* | 0 | 102 | 99 | 98 | 102 | 97
CCOc1cc(NC(=O)C2CC2)c(OCC)cc1NC(=O)CCn1nnc2ccccc21 | 100 | 103 | 2 | 103 | 6 | 106 | nt | nt | nt | nt | nt | nt | nt
Cc1ccc(CN2CCN(/N=C/c3ccc(C(=O)O)cc3)CC2)cc1 | 98 | 100 | 14 | 100 | 9 | 98 | nt | nt | nt | nt | nt | nt | nt
CS(=O)(=O)Nc1ccc(C(=O)NCCC2=CCCCC2)cc1 | nt | nt | nt | nt | 38 | nt | nt | -2 | 102 | 105 | 102 | 101 | 101
